Assay [1] can be described thus: Viability counterscreen for antagonist of constitutive androstane receptor (CAR) against the NCATS DSHEA and TCM libraries (AID 1794837).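 Also: compound exposure lasted 24 h before viability reading; 0% is about no effect.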 In outline: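 Counterscreen performed in a 1536-well qHTS format using HepG2-CYP2B6-hCAR cells; samples titrated in the presence of 48 uM CITCO, with viability measured fluorometrically (405/540 nm) after 24 h.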
A short description of assay [2]: Viability counterscreen for agonist of constitutive androstane receptor (CAR) against the NCATS DSHEA and TCM libraries (AID 1794838).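 Also: cells exposed to compound for 24 h; 0% is about no effect.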 Summed up: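 Multiplexed counterscreen: after 24 h compound exposure with 0.75 uM PK11195, HepG2-CYP2B6-hCAR viability was quantified fluorimetrically (CellTiter-Fluor, 405/540 nm) prior to the ONE-Glo luciferase read.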
Assay [3] addresses Nuclear receptor subfamily 1 group I member 3 (Homo sapiens) (UniProt Q14994). The assay is described as follows: Primary qHTS for agonist of constitutive androstane receptor (CAR) against the NCATS DSHEA and TCM libraries (AID 1794839).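 Also: HepG2 cells expressing human CAR with a CYP2B6 reporter plus PK11195 antagonist; luciferase reporter luminescence read with ONE-Glo; 0% is about no effect.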 Summed up:
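Concentration–response screen in HepG2-CYP2B6-hCAR cells under 0.75 µM PK11195; 24 h exposure; luminescent reporter signal with multiplexed fluorescent viability.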
In general terms: qHTS replaces the single test concentration by a dilution series.

Assay [4] can be described thus: HepG2 viability counterscreen (readout 2: ATP content) against the NCATS DSHEA and TCM libraries (AID 1794840).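 Also: HepG2 cells exposed to substances for about 24 h; 0% is about no effect.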 Summed up: (§1)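 After HepG2 cells attach for ~4 h, substances are added and incubated ~24 h at 37C, 5% CO2. GF-AFC fluorescence then CellTiter-Glo luminescence give protease and ATP readouts.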
(In general: Counterscreens check selectivity or assay interference.)

A short description of assay [5]: HepG2 viability counterscreen (readout 1: protease activity) against the NCATS DSHEA and TCM libraries (AID 1794841).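 Also: cells exposed to compounds for about 24 h before the protease read; 0% is about no effect.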 In outline:
as §1

A short description of assay [6]: Quantitative High-Throughput drug screen in 47 multiple myeloma cell lines against the NCATS MIPE library collection: FR4_PLB cell viability assay (AID 1918924; also: nearly all actives have a fitted effect of over 35% in size; also: potency is read from the fitted curve at half-maximal effect). In outline:
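Steps: seed 500 cells per well; pin-transfer MIPE 4.0 library; incubate 48 h at 37C, 5% CO2, humidified; add CellTiter-Glo, 5 min room temperature; read luminescence.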

Assay [7] can be described thus: Quantitative High-Throughput drug screen in 47 multiple myeloma cell lines against the NCATS MIPE library collection: EJM_DSMZ cell viability assay (AID 1918926; also: nearly all actives have a fitted effect of over 30% in size; also: potency is read from the fitted curve at half-maximal effect). Summed up: (§2)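 qHTS of the MIPE 4.0 collection: 500 myeloma cells/well, 48 h drug exposure at 37C in 5% CO2, then CellTiter-Glo for 5 min at room temperature before luminescence reading.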
The nature of assay [8]: Quantitative High-Throughput drug screen in 47 multiple myeloma cell lines against the NCATS MIPE library collection: AMO1_DSMZ cell viability assay (AID 1918927; also: nearly all actives have a fitted effect of over 30% in size; also: potency is read from the fitted curve at half-maximal effect). Summed up: as §2
Assay [9] in a line: Quantitative High-Throughput drug screen in 47 multiple myeloma cell lines against the NCATS MIPE library collection: ARD_JJKsccE7 cell viability assay (AID 1918929; also: potency is read from the fitted curve at half-maximal effect;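 as to Viability: 100% = DMSO-only wells and 0% = media-only wells without cells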). Summed up:
as §2

A short description of assay [10]: NCATS anti-infectives library activity on HEK293 viability as a counter-qHTS vs the C. elegans viability qHTS (AID 1745854). Also: % is scaled to controls: 0 for no effect and ±100 for the full control effect. Summed up: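 CellTiter-Glo luminescence, read on a CCD imager, scored viability of HEK293 cells after 24 hr compound exposure at 37C. Library tested in several concentrations, 1:5 steps, up to 41.7 uM; digitonin served as control.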
The nature of assay [11]: NCATS anti-infectives library activity on the primary C. elegans qHTS viability assay (AID 1745855; calls by dose curve; also: potency is read from the fitted curve at half-maximal effect). In outline: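 Titration-based screen in worms: eggs hatched overnight in M9, L1 larvae fed TOP10 capsules in S medium with compound, incubated 21 °C for 7 days; fluorescent objects gated by size and intensity at days 0, 3 and 7.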
The target in assay [12] is Glutathione peroxidase 1 (Homo sapiens) (UniProt P07203). Nature of the assay: Primary qHTS Assay for Inhibitors of Recombinant Selenoprotein Glutathione Peroxidase 1 (GPX1) (AID 1845191). Also: nearly all actives have a fitted effect of over 65% in size. Summed up:
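GR-coupled readout: NADPH consumption tracked by fluorescence, ex 340/em 450 nm, at t=0 and after 15 min at RT. Final mix 10 nM GPX1, 1 mM GSH, 0.5 mM CHP, 0.5 mM NADPH, 100 nM GR, 0.01% BSA, following 30 min enzyme–compound preincubation.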

The target of assay [13] is Phospholipid hydroperoxide glutathione peroxidase GPX4 (Homo sapiens) (UniProt P36969). Nature of the assay: Primary qHTS Assay for Inhibitors of Recombinant Selenoprotein Glutathione Peroxidase 4 (GPX4) (AID 1845192). Also: nearly all actives have a fitted effect of over 65% in size. Summed up:
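Steps: GPX4 plus compound, 30 min RT; add GR/GSH/NADPH master mix; start with cumene hydroperoxide; read 340/450 nm fluorescence at 0 and 15 min. Finals were 200 nM GPX4, 1 mM GSH, 0.5 mM CHP, 0.5 mM NADPH, 100 nM GR.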

Assay [14] in a line: Quantitative High-Throughput drug screen in 47 multiple myeloma cell lines against the NCATS MIPE library collection: ARP1_JJKsccF8 cell viability assay (AID 1918928; also: nearly all actives have a fitted effect of over 40% in size; also: potency is read from the fitted curve at half-maximal effect). Summed up:
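Viability screen: myeloma cells (500/well) incubated 48 h at 37 °C, humidified 5% CO2, with pinned library compounds; CellTiter-Glo added, luminescence read; DMSO wells set 100%, medium-only wells 0%.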

Assay [15] can be described thus: Quantitative High-Throughput drug screen in 47 multiple myeloma cell lines against the NCATS MIPE library collection: Delta47_JCRB cell viability assay (AID 1918925; also: nearly all actives have a fitted effect of over 45% in size; also: potency is read from the fitted curve at half-maximal effect). Summed up: as §2
The target in assay [16] is Phenylethanolamine N-methyltransferase (Homo sapiens) (UniProt P11086). The assay is described as follows: Confirmatory Screen for Target Class Profiling of Small Molecule Inhibitors of Methyltransferases (AID 1745852). To be noted: MTase-Glo luminescence, SAH detection, recombinant enzyme; measured here: PNMT max response; stronger effect = lower value.
Sequence of Phenylethanolamine N-methyltransferase (Homo sapiens) (P11086 whole entry, looked up): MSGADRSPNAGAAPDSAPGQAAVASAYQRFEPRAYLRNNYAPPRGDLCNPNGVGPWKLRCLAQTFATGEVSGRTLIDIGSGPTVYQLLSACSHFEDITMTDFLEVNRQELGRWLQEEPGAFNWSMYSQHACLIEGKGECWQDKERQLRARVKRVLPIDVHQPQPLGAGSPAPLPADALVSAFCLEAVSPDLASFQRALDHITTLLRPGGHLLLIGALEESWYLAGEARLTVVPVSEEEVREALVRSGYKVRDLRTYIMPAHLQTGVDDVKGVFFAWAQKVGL
The target in assay [17] is Luciferin 4-monooxygenase (Photinus pyralis) (UniProt P08659). Nature of the assay: Primary firefly luciferase (FLuc) qHTS assay for identification of artifact compounds. (AID 1845220). Also: nearly all actives have a fitted effect of over 60% in size. Also: potency is read from the fitted curve at half-maximal effect. Summed up:
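Enzymatic FLuc inhibition assay: compounds pre-exposed to luciferin/ATP (10 uM each) for 15 min, then purified P. pyralis enzyme at 10 nM added. Read-out: luminescence at 5 min.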

The nature of assay [18]: Primary fluorescence-based thiol-reactive (MSTI) qHTS assay for identification of artifact compounds. (AID 1845221).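 Also: series mostly up to about 54 µM; thiol-reactive compounds lower the probe fluorescence signal; nearly all actives have a fitted effect of over 65% in size.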 In outline: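 One-hour, room-temperature, dark incubation of compound with 4 uM MSTI in PBS (pH 7.4, 2% DMSO) precedes a fluorescence read at 525 nm excitation, 598 nm emission; Hill-equation fitting yields concentration-response values.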
The subject of assay [19] is Nanoluciferase (engineered Oplophorus gracilirostris luciferase). The assay is described as follows: Primary Nanoluciferase (NLuc) qHTS assay for identification of artifact compounds. (AID 1845222).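 Also: NLuc secreted into diluted conditioned medium of S16 cells; series mostly up to about 54 µM; 0% = DMSO and -100% = no enzyme.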 Summed up:
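S16 cell supernatant NLuc, 1:55; cpds qHTS; 15 min RT dark; Nano-Glo substrate 1:100, 5 min; luminescence; Hill fit of % inhibition.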

A short description of assay [20]: Primary redox qHTS assay for identification of artifact compounds. (AID 1845223). Summed up: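 Redox-cycling detection via DTT (250 uM final) oxidation coupled to Amplex Red (25 uM)/HRP (250 mU/mL) in HBSS. 15 min preincubation plus 30 min after DTT, room temperature. Ex/Em 525/598 nm; 4-parameter Hill fit against DMSO and 10 uM DA3003.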

Inconclusive results are not listed. Calls of active or inactive are those of the source. Unless noted, calls follow the shape of the dose curve; as a rule, active = well fitted curve in the direction sought with a large enough effect; inconclusive = small, poorly fitted or top-dose-only effect, or another doubt; inactive = no such curve, though single readings can be large; an effect the other way counts as inactive or inconclusive.

This passage reports outcome, Potency and activity results from PubChem BioAssay (NCATS).

Sequence of Glutathione peroxidase 1 (Homo sapiens) (P07203 whole entry, looked up): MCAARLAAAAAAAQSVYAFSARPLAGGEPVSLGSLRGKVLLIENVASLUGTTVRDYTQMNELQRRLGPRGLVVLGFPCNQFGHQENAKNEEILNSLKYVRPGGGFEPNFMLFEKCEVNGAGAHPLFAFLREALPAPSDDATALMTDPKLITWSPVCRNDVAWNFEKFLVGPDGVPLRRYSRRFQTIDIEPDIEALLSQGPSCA
Sequence of Phospholipid hydroperoxide glutathione peroxidase GPX4 (Homo sapiens) (P36969 whole entry, looked up): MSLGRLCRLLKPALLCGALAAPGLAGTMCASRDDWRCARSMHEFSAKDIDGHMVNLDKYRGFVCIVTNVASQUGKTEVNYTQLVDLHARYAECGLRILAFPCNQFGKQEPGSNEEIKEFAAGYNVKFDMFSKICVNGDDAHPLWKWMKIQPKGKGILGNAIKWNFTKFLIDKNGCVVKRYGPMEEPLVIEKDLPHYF
Sequence of Nuclear receptor subfamily 1 group I member 3 (Homo sapiens) (Q14994 whole entry, looked up): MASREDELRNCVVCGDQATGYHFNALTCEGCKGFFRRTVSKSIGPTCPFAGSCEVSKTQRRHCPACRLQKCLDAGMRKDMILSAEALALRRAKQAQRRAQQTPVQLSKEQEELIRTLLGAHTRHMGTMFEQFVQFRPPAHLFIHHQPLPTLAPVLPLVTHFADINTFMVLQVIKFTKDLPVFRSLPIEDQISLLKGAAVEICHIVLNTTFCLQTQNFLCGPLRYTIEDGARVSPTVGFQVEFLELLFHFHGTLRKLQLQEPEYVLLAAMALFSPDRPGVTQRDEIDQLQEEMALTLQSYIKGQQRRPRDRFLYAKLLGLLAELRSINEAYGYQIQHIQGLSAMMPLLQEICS

As to `C[C@@]12C[C@@]3(O)O[C@@H](O1)[C@]1(COC(=O)c4ccccc4)[C@@H]3C[C@@]12O[C@@H]1O[C@H](CO)[C@@H](O)[C@H](O)[C@@H]1O`, the outcome in assay [1], in assay [2], in assay [3], in assay [4] and in [5] was “inactive” in each case. For the same compound, the Potency entry in assay [6], in [7], in assay [8] and in [9] was “inactive” in each case.

As for `C[C@H](NC(=O)[C@@H](O)c1cc(F)cc(F)c1)C(=O)N[C@@H]1C(=O)N(C)c2ccccc2-c2ccccc21`, the Potency result in [10], in assay [12], in assay [13], in assay [8], in assay [14] and in assay [9] was “inactive” throughout. Besides, the Potency in [11] is 0.365 µM (active).

Take `c1cc(CN2CCCNCCNCCCNCC2)ccc1CN1CCCNCCNCCCNCC1`: the Potency entry in assay [10], in assay [12], in [13], in assay [6], in [15] and in [7] was “inactive” throughout. Moreover, the Potency result in assay [9] was “inactive”.

As to `O=C(Nc1cc2cc[nH]c2cn1)c1ccccc1`, the activity in assay [16] was -83.3%. The Potency result in [12], in assay [13], in assay [18] and in [20] was “inactive” each time. Further, the Potency in [17] was 2.39 µM (active); in assay [6], 14.8 µM (active); in assay [15] it was 9.35 µM (active); in assay [7] it was 8.33 µM (active); in assay [8] it was 10.5 µM (active); in assay [9] it was 10.5 µM (active). Also, in assay [19], the outcome was “inactive”.

Regarding `COc1cc2c(Nc3ccc(Cl)c(Cl)c3F)ncnc2cc1OCC1C[C@@H]2CN(C)C[C@H]2C1`, the activity in assay [16] is -68.7%. For the same compound, the Potency is 14.8 µM (active) in assay [6]; 2.35 µM (active) in assay [15]; 2.96 µM (active) in assay [7]; 8.33 µM (active) in assay [8]; 8.33 µM (active) in assay [14]; 13.2 µM (active) in assay [9].

On to `O=C(O)c1ccc(Nc2ncc3c(n2)-c2ccc(Cl)cc2C(c2c(F)cccc2F)=NC3)cc1`, for which the Potency entry in [12], in [13], in [17], in assay [18], in [20] and in assay [6] was “inactive” throughout. For the same compound, in assay [19], the outcome is “inactive”. For the same compound, the Potency in assay [15] is 0.935 µM (active); in assay [7], 23.5 µM (active); in assay [8], 0.187 µM (active); in assay [14], 0.0105 µM (active).

As for `Cc1cnc(Nc2ccc(N3CCN(C)CC3)cc2)nc1Nc1cccc(S(=O)(=O)NC(C)(C)C)c1`, in [16], the activity came out at 0.463%. Also, the Potency result in [12] and in assay [13] was “inactive” each time. The Potency in [6] was 16.6 µM (active); in [15], 1.48 µM (active); in [8], 1.18 µM (active); in assay [14], 3.72 µM (active); in [9], 0.59 µM (active).

In the case of `Nc1ccc(C(=O)Nc2cccc(-c3nc(N4CCOCC4)c4oc5ncccc5c4n3)c2)cn1`, the Potency entry in assay [10], in [12], in assay [13], in assay [17], in assay [18] and in assay [20] was “inactive” in each case. Further, the outcome in [19] was “inactive”. Further, the Potency is 18.7 µM (active) in assay [6]; 0.935 µM (active) in [15]; 6.62 µM (active) in [8]; 6.62 µM (active) in assay [14]; 1.66 µM (active) in [9].
